Common to all, as to assay: DAPPL (digital affinity profiling via proximity ligation, sequencing); 10 mM Tris-HCl pH 7.5, 50 mM NaCl, 1 mM DTT, 4% glycerol, room temperature, 30 min; GST-TFs on glutathione beads, 16-mer random dsDNA library, 0.1% formaldehyde crosslink after washing; high values mean tight binding
For experiment [1], the target named is T1, FEV (Homo sapiens, UniProt Q99581 1-238).
T1 sequence: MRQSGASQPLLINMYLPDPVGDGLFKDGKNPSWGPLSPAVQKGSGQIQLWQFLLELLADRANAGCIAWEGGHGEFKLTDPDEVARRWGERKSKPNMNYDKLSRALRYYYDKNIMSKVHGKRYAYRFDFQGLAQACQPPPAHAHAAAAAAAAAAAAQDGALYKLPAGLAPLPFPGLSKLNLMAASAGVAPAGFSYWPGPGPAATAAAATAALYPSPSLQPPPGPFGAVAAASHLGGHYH
As to conditions: protein: recombinant; tags: N-terminal GST; dsDNA, one strand shown. In a few lines:
(§1)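 Binding signal is each hexamer's read frequency for a factor divided by its frequency in the tag-only sample. The factors were GST-fused human transcription factors from yeast, captured on glutathione beads, DNA-barcoded and pooled with that sample. Pools were incubated with 200 nmole of a random double-stranded 16-mer DNA library in Tris/NaCl/DTT/glycerol buffer at room temperature for 30 min, then washed, crosslinked with 0.1% formaldehyde, proximity-ligated with BsaI/T4 ligase (1 h, 37 °C), PCR-amplified and sequenced on an Illumina NextSeq500.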

The target in experiment [2] is ETV5 (Homo sapiens, UniProt P41161 1-510). As to conditions: protein: recombinant; tags: N-terminal GST; dsDNA, one strand shown. In a few lines: as §1
Sequence of ETV5 (P41161 whole entry): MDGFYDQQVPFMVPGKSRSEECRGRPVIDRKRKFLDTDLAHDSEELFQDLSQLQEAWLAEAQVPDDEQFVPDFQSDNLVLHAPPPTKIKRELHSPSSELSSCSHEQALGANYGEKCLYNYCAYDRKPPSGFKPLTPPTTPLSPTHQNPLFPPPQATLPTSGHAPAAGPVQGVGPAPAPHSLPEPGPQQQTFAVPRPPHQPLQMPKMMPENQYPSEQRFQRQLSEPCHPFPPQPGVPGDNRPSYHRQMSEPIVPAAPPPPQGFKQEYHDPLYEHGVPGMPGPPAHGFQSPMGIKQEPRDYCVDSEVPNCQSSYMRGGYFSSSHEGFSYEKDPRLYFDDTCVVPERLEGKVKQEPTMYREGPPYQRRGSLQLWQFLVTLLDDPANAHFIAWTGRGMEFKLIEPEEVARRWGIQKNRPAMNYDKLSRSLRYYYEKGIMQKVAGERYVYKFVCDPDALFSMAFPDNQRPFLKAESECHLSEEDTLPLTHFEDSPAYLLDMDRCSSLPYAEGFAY
Experiment [3] concerns the target HSF1 (Homo sapiens, UniProt Q00613 1-529). Particulars: protein: recombinant; tags: N-terminal GST; chain copies: 3; dsDNA, one strand shown. A digest of the protocol: as §1
Experiment [4] concerns the target T2, SPIC (Homo sapiens, UniProt Q8N5J4 1-248).
T2 sequence: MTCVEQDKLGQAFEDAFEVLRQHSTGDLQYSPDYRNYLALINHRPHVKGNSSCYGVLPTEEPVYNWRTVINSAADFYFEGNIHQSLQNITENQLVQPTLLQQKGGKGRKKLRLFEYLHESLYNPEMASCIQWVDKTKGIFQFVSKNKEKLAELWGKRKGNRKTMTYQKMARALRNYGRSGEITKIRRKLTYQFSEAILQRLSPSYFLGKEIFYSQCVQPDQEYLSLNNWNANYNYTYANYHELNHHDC
Particulars: protein: recombinant; tags: N-terminal GST; dsDNA, one strand shown. A digest of the protocol:
as §1

For experiment [5], the target named is ELF4 (Homo sapiens, UniProt Q99607 1-663). As to conditions: protein: recombinant; tags: N-terminal GST; dsDNA, one strand shown. A digest of the protocol: as §1
Sequence of ELF4 (Q99607 whole entry): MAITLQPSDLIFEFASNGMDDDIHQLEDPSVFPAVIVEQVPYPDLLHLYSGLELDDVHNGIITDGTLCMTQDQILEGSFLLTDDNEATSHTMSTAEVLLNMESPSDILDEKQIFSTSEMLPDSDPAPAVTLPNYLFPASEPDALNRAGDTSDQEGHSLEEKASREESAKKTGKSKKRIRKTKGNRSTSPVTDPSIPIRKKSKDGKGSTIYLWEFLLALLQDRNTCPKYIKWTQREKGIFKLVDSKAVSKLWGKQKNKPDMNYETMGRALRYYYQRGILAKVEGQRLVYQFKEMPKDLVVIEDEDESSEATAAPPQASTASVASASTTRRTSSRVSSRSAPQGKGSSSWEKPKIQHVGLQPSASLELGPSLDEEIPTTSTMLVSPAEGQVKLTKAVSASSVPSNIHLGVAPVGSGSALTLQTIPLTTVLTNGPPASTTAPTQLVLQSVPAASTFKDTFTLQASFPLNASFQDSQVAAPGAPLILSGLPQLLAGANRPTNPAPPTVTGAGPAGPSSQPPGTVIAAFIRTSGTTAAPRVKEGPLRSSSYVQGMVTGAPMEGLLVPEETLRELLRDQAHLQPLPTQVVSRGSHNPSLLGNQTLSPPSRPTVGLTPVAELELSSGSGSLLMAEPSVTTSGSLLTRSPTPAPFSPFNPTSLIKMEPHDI
Experiment [6] addresses T3, ELK4 (Homo sapiens, UniProt P28324-2 1-405).
T3 sequence: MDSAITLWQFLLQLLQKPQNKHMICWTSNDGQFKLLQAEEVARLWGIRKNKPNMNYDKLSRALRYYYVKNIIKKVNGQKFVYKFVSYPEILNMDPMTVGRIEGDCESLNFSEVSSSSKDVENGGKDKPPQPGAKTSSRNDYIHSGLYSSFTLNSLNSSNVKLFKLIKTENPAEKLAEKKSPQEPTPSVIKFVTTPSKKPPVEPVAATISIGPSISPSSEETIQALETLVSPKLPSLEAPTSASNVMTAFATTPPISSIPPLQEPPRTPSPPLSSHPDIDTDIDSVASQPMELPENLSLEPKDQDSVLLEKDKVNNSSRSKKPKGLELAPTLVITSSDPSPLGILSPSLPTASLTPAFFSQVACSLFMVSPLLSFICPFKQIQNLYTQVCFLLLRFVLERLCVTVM
Particulars: protein: recombinant; tags: N-terminal GST; dsDNA, one strand shown. A digest of the protocol: as §1

For experiment [7], the target named is T4, ETV2 (Homo sapiens, UniProt O00321 1-342).
T4 sequence: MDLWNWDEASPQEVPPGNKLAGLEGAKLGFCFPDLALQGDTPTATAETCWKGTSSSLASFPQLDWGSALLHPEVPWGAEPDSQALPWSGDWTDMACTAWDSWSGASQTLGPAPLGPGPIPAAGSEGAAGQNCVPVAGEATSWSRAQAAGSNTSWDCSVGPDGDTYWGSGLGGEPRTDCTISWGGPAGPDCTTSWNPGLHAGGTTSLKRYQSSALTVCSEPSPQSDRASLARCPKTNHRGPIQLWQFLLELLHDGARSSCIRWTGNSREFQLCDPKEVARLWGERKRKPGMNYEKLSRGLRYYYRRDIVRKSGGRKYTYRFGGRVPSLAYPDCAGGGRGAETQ
As to conditions: protein: recombinant; tags: N-terminal GST; dsDNA, one strand shown. A digest of the protocol:
as §1

The target in experiment [8] is T5, ELF3 (Homo sapiens, UniProt P78545 1-371).
T5 sequence: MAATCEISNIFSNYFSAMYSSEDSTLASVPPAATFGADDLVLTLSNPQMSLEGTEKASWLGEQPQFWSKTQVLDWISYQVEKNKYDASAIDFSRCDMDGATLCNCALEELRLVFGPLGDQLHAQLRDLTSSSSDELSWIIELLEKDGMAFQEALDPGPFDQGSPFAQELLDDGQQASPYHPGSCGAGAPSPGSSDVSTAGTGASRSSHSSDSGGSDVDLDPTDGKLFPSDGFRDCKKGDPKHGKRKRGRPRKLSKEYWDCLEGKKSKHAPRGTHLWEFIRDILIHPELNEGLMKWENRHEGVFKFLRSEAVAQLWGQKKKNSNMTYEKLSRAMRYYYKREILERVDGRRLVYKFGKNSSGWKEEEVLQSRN
As to conditions: protein: recombinant; tags: N-terminal GST; dsDNA, one strand shown. A digest of the protocol:
as §1

Experiment [9] concerns the target CRX (Homo sapiens, UniProt O43186 1-299). As to conditions: protein: recombinant; tags: N-terminal GST; dsDNA, one strand shown. In a few lines:
as §1

Experiment [10] deals with ETV1 (Homo sapiens, UniProt P50549 1-477). As to conditions: protein: recombinant; tags: N-terminal GST; dsDNA, one strand shown. A digest of the protocol: as §1
Sequence of ETV1 (P50549 whole entry): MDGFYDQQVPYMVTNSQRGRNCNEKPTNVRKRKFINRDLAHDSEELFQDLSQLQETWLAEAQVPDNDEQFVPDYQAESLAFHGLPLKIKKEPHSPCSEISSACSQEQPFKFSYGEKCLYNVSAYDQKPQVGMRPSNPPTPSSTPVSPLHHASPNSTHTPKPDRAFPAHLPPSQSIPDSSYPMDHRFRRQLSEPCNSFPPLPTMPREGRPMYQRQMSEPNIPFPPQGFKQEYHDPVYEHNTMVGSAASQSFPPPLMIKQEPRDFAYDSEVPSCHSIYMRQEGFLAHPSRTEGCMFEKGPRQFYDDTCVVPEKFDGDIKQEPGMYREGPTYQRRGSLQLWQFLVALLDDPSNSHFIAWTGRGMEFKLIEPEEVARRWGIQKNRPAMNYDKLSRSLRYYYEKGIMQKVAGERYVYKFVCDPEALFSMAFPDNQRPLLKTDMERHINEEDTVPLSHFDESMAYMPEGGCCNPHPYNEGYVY
In experiment [11] the target is T6, ERF (Homo sapiens, UniProt P50548 1-548).
T6 sequence: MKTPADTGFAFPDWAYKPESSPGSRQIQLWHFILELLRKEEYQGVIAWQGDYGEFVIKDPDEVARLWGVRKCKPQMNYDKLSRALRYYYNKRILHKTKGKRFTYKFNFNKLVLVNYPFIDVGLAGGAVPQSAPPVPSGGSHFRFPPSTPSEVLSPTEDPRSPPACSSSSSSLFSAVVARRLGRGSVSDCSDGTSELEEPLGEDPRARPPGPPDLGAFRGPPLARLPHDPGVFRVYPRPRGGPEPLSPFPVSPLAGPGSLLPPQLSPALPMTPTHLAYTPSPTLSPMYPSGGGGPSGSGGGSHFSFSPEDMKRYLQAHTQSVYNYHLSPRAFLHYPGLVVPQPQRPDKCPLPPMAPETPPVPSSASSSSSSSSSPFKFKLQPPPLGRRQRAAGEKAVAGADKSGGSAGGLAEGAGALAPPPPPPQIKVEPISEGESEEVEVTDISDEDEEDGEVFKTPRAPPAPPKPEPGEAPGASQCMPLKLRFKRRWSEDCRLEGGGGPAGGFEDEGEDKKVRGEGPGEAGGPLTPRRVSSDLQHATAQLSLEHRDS
As to conditions: protein: recombinant; tags: N-terminal GST; dsDNA, one strand shown. In a few lines: as §1

The target in experiment [12] is T7, ETV3L (Homo sapiens, UniProt Q6ZN32 1-361).
T7 sequence: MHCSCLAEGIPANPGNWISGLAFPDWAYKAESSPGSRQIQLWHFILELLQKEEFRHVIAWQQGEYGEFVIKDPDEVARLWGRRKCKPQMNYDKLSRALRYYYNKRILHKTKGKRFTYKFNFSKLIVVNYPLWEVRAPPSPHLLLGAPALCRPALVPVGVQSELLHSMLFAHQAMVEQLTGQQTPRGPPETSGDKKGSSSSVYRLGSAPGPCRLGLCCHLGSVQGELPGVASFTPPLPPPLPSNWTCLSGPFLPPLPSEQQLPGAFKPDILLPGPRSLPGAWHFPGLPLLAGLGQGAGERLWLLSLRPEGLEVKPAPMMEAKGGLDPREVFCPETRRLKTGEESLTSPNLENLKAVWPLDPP
As to conditions: protein: recombinant; tags: N-terminal GST; dsDNA, one strand shown. A digest of the protocol: as §1

For experiment [13], the target named is T8, ETS2 (Homo sapiens, UniProt P15036 1-469).
T8 sequence: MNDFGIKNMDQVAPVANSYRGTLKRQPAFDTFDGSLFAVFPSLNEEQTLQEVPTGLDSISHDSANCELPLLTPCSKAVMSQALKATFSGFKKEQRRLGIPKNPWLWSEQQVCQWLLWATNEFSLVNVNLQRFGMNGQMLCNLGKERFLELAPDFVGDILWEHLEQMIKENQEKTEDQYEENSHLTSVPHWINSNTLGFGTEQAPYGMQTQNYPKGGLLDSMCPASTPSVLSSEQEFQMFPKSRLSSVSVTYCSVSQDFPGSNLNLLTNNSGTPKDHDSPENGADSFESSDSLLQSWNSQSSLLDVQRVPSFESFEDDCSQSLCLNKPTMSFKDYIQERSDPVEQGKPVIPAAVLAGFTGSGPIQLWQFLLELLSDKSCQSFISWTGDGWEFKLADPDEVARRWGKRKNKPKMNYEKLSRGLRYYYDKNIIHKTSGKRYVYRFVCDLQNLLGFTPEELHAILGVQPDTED
As to conditions: protein: recombinant; tags: N-terminal GST; dsDNA, one strand shown. In a few lines:
as §1

Experiment [14] deals with T9, SPDEF (Homo sapiens, UniProt O95238 1-335).
T9 sequence: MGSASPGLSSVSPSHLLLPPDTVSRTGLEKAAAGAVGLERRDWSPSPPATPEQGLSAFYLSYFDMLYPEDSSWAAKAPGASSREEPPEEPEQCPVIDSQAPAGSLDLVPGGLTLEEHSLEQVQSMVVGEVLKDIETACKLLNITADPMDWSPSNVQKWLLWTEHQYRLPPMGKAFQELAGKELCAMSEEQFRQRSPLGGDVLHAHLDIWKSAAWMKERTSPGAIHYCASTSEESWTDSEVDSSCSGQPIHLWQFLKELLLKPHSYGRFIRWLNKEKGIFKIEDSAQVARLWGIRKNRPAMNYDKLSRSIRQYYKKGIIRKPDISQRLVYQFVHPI
Particulars: protein: recombinant; tags: N-terminal GST; dsDNA, one strand shown. In a few lines:
as §1

Experiment [15] has as its target T10, ETV7 (Homo sapiens, UniProt Q9Y603 1-341).
T10 sequence: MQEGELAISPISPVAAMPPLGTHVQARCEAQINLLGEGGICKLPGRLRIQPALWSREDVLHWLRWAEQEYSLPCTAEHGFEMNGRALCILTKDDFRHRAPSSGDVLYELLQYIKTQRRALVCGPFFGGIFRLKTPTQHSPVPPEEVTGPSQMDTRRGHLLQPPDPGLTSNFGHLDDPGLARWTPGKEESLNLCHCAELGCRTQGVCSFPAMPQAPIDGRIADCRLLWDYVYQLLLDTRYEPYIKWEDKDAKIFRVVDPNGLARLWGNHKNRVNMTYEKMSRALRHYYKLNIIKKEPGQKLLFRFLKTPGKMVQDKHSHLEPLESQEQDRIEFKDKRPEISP
As to conditions: protein: recombinant; tags: N-terminal GST; dsDNA, one strand shown. In a few lines:
as §1

The target in experiment [16] is T11, ELF5 (Homo sapiens, UniProt Q9UKW6-2 1-255).
T11 sequence: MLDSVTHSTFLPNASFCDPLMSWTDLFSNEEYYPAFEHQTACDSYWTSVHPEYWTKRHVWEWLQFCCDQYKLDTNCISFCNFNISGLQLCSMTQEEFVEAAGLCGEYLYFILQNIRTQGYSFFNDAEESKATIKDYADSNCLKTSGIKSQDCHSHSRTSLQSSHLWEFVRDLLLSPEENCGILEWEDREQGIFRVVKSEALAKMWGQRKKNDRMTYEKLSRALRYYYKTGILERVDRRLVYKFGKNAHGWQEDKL
As to conditions: protein: recombinant; tags: N-terminal GST; dsDNA, one strand shown. A digest of the protocol: as §1

Experiment [17] deals with T12, ETV3 (Homo sapiens, UniProt P41162-2 1-143).
T12 sequence: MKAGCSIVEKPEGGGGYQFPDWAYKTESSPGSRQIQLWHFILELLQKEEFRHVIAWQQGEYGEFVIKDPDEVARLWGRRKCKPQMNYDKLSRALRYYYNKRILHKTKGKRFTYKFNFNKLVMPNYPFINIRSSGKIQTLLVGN
As to conditions: protein: recombinant; tags: N-terminal GST; dsDNA, one strand shown. A digest of the protocol: as §1

Experiment [18] has as its target ETV6 (Homo sapiens, UniProt P41212 1-452). Particulars: protein: recombinant; tags: N-terminal GST; dsDNA, one strand shown. A digest of the protocol: as §1

Sequence of CRX (O43186 whole entry): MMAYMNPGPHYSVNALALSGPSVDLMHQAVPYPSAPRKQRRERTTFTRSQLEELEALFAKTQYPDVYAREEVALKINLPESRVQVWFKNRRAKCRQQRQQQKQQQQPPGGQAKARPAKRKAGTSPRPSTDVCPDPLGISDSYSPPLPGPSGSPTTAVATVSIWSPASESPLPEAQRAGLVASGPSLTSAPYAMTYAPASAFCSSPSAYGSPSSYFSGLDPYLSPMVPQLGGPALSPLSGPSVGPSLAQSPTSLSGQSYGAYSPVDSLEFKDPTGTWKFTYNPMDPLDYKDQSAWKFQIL
Sequence of HSF1 (Q00613 whole entry): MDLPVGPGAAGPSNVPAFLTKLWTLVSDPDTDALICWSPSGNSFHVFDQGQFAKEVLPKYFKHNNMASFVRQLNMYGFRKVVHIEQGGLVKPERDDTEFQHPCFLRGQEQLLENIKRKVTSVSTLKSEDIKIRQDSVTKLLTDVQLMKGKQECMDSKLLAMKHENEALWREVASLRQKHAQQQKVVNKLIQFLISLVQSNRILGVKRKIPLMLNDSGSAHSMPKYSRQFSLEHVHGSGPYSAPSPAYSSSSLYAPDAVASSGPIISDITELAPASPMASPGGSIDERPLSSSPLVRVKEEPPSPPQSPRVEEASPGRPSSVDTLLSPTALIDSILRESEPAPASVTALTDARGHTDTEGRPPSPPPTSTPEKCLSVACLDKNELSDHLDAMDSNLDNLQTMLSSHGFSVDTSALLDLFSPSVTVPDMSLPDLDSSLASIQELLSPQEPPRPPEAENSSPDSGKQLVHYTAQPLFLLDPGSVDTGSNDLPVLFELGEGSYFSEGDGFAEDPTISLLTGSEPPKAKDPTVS
Sequence of ETV6 (P41212 whole entry): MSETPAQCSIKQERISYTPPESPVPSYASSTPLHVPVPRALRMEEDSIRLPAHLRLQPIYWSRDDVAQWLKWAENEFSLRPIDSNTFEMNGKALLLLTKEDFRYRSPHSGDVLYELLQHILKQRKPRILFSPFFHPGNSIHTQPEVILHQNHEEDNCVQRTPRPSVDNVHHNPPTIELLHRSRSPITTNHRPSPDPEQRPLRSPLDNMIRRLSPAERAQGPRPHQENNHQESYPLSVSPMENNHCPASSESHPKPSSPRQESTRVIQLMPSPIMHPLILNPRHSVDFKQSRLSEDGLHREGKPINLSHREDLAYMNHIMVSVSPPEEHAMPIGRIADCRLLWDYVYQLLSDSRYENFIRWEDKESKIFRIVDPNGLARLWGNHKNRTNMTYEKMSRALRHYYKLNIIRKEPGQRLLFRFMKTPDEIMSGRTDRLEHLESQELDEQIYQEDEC

As to TAAATT, the binding signal in experiment [1] is 1.25 fold enrichment (6-mer frequency, TF over GST control); in experiment [2], 1.26 fold enrichment (6-mer frequency, TF over GST control); in experiment [3] it was 1.51 fold enrichment (6-mer frequency, TF over GST control); in experiment [4], 1.25 fold enrichment (6-mer frequency, TF over GST control); in experiment [5], 1.17 fold enrichment (6-mer frequency, TF over GST control); in experiment [6], 1.31 fold enrichment (6-mer frequency, TF over GST control). The binding signal in experiment [7] was 1.34 fold enrichment (6-mer frequency, TF over GST control); in experiment [8] it was 1.32 fold enrichment (6-mer frequency, TF over GST control); in experiment [9], 1.76 fold enrichment (6-mer frequency, TF over GST control); in experiment [10] it was 1.17 fold enrichment (6-mer frequency, TF over GST control); in [11] it was 1.3 fold enrichment (6-mer frequency, TF over GST control); in experiment [12], 1.32 fold enrichment (6-mer frequency, TF over GST control). Further, the binding signal is 1.17 fold enrichment (6-mer frequency, TF over GST control) in experiment [13]; 1.21 fold enrichment (6-mer frequency, TF over GST control) in experiment [14]; 1.27 fold enrichment (6-mer frequency, TF over GST control) in experiment [15]; 1.19 fold enrichment (6-mer frequency, TF over GST control) in [16]; 1.21 fold enrichment (6-mer frequency, TF over GST control) in experiment [17]; 1.28 fold enrichment (6-mer frequency, TF over GST control) in experiment [18].

Values taken from article PMC7862700, “An all-to-all approach to the identification of sequence-specific readers for epigenetic DNA modifications on cytosine”.
